Laboratory results: PubChem BioAssay (Tox21)
Inconclusive results are not listed. Active and inactive are the calls of the source. Calls come from the whole dose curve; as a rule, active = well fitted activation curve with a large enough effect in the repeat runs; inconclusive = weak or mixed curves; inactive = no such curve, though single readings can be large or run the other way.
% is set by controls: 0 for no effect and ±100 for the full control effect; potency is the fitted concentration of half-maximal effect.

What follows are compounds tested against Nuclear receptor subfamily 1 group I member 2 (Rattus norvegicus) (UniProt Q9R1A7) (assay: Rat pregnane X receptor (rPXR) activation by small molecules, qHTS assay (AID 1346983; note: nearly all actives have a fitted effect of over 20% in size)). Settings: rPXR luciferase reporter cells, One-Glo luminescence, 24 h; max activation: stronger effect = higher value.
Chain of Nuclear receptor subfamily 1 group I member 2 (Rattus norvegicus) (Q9R1A7 whole entry, looked up): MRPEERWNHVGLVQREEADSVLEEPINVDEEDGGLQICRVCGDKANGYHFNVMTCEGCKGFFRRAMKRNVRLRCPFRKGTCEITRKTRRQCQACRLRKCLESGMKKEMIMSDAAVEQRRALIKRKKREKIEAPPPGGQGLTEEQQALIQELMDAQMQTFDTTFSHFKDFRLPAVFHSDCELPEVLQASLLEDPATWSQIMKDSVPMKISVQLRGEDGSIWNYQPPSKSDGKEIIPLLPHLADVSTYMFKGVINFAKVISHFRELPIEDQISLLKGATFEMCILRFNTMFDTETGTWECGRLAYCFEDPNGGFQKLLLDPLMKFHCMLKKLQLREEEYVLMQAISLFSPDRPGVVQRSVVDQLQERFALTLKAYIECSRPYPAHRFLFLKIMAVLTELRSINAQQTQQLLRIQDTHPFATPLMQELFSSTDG
Excerpt: National Center for Advancing Translational Sciences [NCATS] NIH Chemical Genomics Center [NCGC] U.S. Environmental Protection Agency [EPA] National Institutes of Environmental Health Sciences [NIEHS] National Toxicology Program [NTP] Assay overview: The Pregnane X receptor (PXR), a ligand activated nuclear receptor plays a critical role in the regulation of genes involved in drug metabolism and transporters. PXR binds xenobiotics and when compounds interact with PXR produces enhanced expression of CYP3A genes. In humans PXR activation and CYP3A4 induction can be problematic due to their interactions with co-medicated drugs and decrease their efficacy or increase their own metabolism. However, there are known species-specific differences with regard to PXR activation that should be taken into account when animal PXR data are extrapolated to humans. A cell based rat PXR (rPXR) assay (developed by Puracyp, Inc., CA) was used to assess the activation of rPXR.
Assay Protocol Summary: rPXR cells were dispensed at 2,000 per well in 5uL of assay medium into white, solid-bottom 1536-well plates using a Multidrop Combi dispenser (Thermo Scientific). The assay plates were incubated at 37 C for 5hr before transferring 23 nL of test compounds dissolved in DMSO and positive control via Pintool station (Wako). The assay plates were incubated at 37 C for 24 hr. Then 5ul One-Glo assay reagent (Promega) was added to each plate by a Flying Reagent Dispenser (FRD, Aurora Discovery) and following 30 min incubation at room temperature, luciferase activity was quantified on a ViewLux plate reader (Perkin Elmer).
For O=C(Nc1cccc(C(F)(F)F)c1)c1cc(Br)cc(Br)c1O, the max activation was -18.6% (inactive). C[C@H]1[C@H]2CC[C@H]3[C@@H]4CC=C5C[C@@H](N(C)C)CC[C@]5(C)[C@H]4CC[C@]23CN1C was tested, and the max activation was -5.76% (inactive). CCc1oc2ccccc2c1C(=O)c1cc(Br)c(O)c(Br)c1 was tested, and the max activation was -3.61% (inactive). In the case of CN(C)[C@@H]1C(=O)C(C(N)=O)=C(O)[C@@]2(O)C(=O)C3=C(O)c4c(O)ccc(Cl)c4[C@@H](O)[C@H]3C[C@@H]12, the max activation was -0.517% (inactive). In the case of Cc1ccc(O)c2ncccc12, the max activation was -0.8% (inactive). In the case of CCN(CC)CCNC(=O)c1c(C)[nH]c(/C=C2\C(=O)Nc3ccc(F)cc32)c1C, the max activation was -11.9% (inactive). With CCCCCCC[N+](CC)(CC)CCCCc1ccc(Cl)cc1 the max activation was -3.24% (inactive). For COc1cc(/C=C/C(=O)O[C@H]2CC[C@]34C[C@]35CC[C@]3(C)[C@@H]([C@H](C)CCC=C(C)C)CC[C@@]3(C)[C@@H]5CC[C@H]4C2(C)C)ccc1O, the max activation was -10.7% (inactive). With CC(C)(C)C(=O)OCOC(=O)[C@@H]1N2C(=O)[C@@H](NC(=O)[C@H](N)c3ccccc3)[C@H]2SC1(C)C the max activation was -1.52% (inactive). With Cc1cc(O)c2ccccc2c1O the max activation was 10% (inactive). With CCN1/C(=C/C=C/c2sc3ccccc3[n+]2CC)Sc2ccccc21 the max activation was -26.5% (inactive). With Clc1ccc2nsnc2c1NC1=NCCN1 the max activation was -3.32% (inactive). In the case of CC[C@H](c1ccc(O)cc1)[C@@H](CC)c1ccc(O)cc1, the max activation was -4.59% (inactive). Cc1cccc(CN2CCN(C(c3ccccc3)c3ccc(Cl)cc3)CC2)c1 (stereo not given) was tested, and the max activation was -4.36% (inactive). For CCC1=C[C@@H]2CN(C1)Cc1c([nH]c3ccccc13)[C@@](C(=O)OC)(c1cc3c(cc1OC)N(C)[C@H]1[C@@](O)(C(=O)OC)[C@H](OC(C)=O)[C@]4(CC)C=CCN5CC[C@]31[C@@H]54)C2, the Potency was 3.55 µM (active). CC(C)(C)c1ccc(C(=O)CCCN2CCC(OC(c3ccccc3)c3ccccc3)CC2)cc1 was tested, and the max activation was -2.11% (inactive). With CCCCCCCCOc1ccccc1C(=O)Nc1ccc(C(=O)OCC[N+](C)(CC)CC)cc1 the max activation was 0.409% (inactive). O=C(Oc1cccc2cccnc12)c1ccccc1 was tested, and the max activation was -3.5% (inactive). In the case of CC(=O)N1CCN(c2ccc(OC[C@H]3CO[C@](Cn4ccnc4)(c4ccc(Cl)cc4Cl)O3)cc2)CC1, the max activation was -4.95% (inactive). With NC(=O)NS(=O)(=O)c1ccc(N)cc1 the max activation was -4.58% (inactive). In the case of CC[C@@]1(O)C(=O)OCc2c1cc1n(c2=O)Cc2cc3c(CN(C)C)c(O)ccc3nc2-1, the max activation was -5.54% (inactive). With Clc1ccccc1C(c1ccccc1)(c1ccccc1)n1ccnc1 the Potency was 3.98 µM (active). With COc1ccc(C(=O)/C(Br)=C\C(=O)O)cc1 the max activation was -6.96% (inactive). In the case of CCOc1ccc2nc3cc(N)ccc3c(N)c2c1, the max activation was 1.69% (inactive). For Cc1c(C)c2c(c(C)c1O)CCC(C)(COc1ccc(CC3SC(=O)NC3=O)cc1)O2 (stereo not given), the max activation was -5.73% (inactive). In the case of Cc1cc(C2CCCCC2)n(O)c(=O)c1, the max activation was -2.39% (inactive). In the case of CN1CCC(Nc2ncc3ncnc(Nc4ccc(F)c(Cl)c4)c3n2)CC1, the max activation was -19.5% (inactive). In the case of O=C1Cc2cc(CCN3CCN(c4nsc5ccccc45)CC3)c(Cl)cc2N1, the max activation was -10.8% (inactive). In the case of O=c1[nH]cnc2nc[nH]c12, the max activation was -3.71% (inactive). In the case of CC(C)(C)CC(C)(C)c1ccc(O)c(Cc2ccc(Cl)cc2Cl)c1, the max activation was -0.0398% (inactive). In the case of CCCCCCCCCCCCCCCC[N+](C)(C)CCN(Cc1ccc(OC)cc1)c1ncccn1, the max activation was -2.3% (inactive). For CN(C/C=C/C#CC(C)(C)C)Cc1cccc2ccccc12, the max activation was 0.136% (inactive). With Cc1c(C)c2c(c(C)c1OC(=O)CCC(=O)O)CC[C@@](C)(CCC[C@H](C)CCC[C@H](C)CCCC(C)C)O2 the max activation was -1.35% (inactive). For O=c1c(-c2ccccc2)c1-c1ccccc1, the max activation was -15.6% (inactive). In the case of [O-][n+]1ccccc1SSc1cccc[n+]1[O-], the max activation was -9.36% (inactive). With Oc1c(Cl)cc(Cl)c2cccnc12 the max activation was 4.53% (inactive). For CC(C)=CCOc1ccc(/C=C/C(=O)c2ccc(OCC=C(C)C)cc2OCC(=O)O)cc1, the max activation was -3.35% (inactive). N/C(=N\N=C\c1ccc(Cl)cc1)N/N=C/c1ccc(Cl)cc1 was tested, and the max activation was -3.26% (inactive). O=C(N/N=C/c1ccccc1O)c1ccncc1 was tested, and the max activation was -3.33% (inactive). For CC(=O)SC[C@@H](Cc1ccccc1)C(=O)NCC(=O)OCc1ccccc1, the max activation was -6.71% (inactive).
